# The source made the active and inactive calls. How the source made its calls: active means hit-call score of the fitted dose curve at least 0.9, where 1 is the maximum; inactive means score below 0.9.
# Test: ATG_SREBP_CIS: Attagene CIS-FACTORIAL HepG2 Assay for human Sterol Regulatory Element Binding (SREBP) (AID 2282962)
# Details: HepG2 Attagene cis-factorial SREBP reporter, mRNA; actives raise or lower the signal
# Procedure: ATG_CIS is a cell-based, multiplexed-readout assay that uses HepG2, a human liver cell line, with measurements taken at 24 hours after chemical dosing in a 24-well plate.ATG_SREBP_CIS is one of 52 assay component(s) measured or calculated from the ATG_CIS assay. It is designed to make measurements of mRNA induction, a form of inducible reporter, as detected with fluorescence intensity signals by Reverse transcription polymerase chain reaction (RT-PCR) and Capillary electrophoresis technology.Data from the assay component ATG_SREBP_CIS was analyzed into 1 assay endpoint. This assay endpoint, ATG_SREBP_CIS, was analyzed with bidirectional fitting relative to DMSO as the negative control and baseline of activity. Using a type of inducible reporter, measures of mRNA for gain or loss-of-signal activity can be used to understand the reporter gene at the transcription factor-level as they relate to the gene SREBF1. Furthermore, this assay endpoint can be referred to as a primary readout, because this assay has produced multiple assay endpoints where this one serves a reporter gene function. To generalize the intended target to other relatable targets, this assay endpoint is annotated to the dna binding intended target family, where the subfamily is basic helix-loop-helix leucine zipper.
# Human liver HepG2 cells are transiently transfected with multiple reporter transcription units (MRTUs) in 6-well plates using FuGene 6 reagent (Roche; 3 ml FuGene/1 mg DNA). The MRTU constructs are regulated by a cis-regulating element (promoter). […] A major difference between the CIS and TRANS system is that in CIS activities of endogenous TFs are measured, whereas the TRANS assay evaluates changes in activities of exogenous, chimeric NR-Gal4 proteins. […] At the end of 24 hour incubation, total RNA was isolated using TriZol reagent (Invitrogen). The isolated RNA is then reverse-transcribed using oligo(dT) primer and Mo-MLV reverse transcriptase (Invitrogen) with DNAse I (Ambion) treatment for 30 min. The one-tenth of the produced cDNA was amplified by PCR using Taq DNA polymerase (Invitrogen) and two reporter sequence-specific primers. The PCR products were fluorescently labeled by primer extension with 6-arboxyfluorescein (6-FAM) 5'-labeled reporter sequence-specific primer (2 min at 95 C, 20 s at 68 C and 10 min at 72 C) and these products were digested with 5U of HpaI (New England Biolabs) for 2h at 37 C. The fragments were purified using Qiaquick PCR columns (Qiagen), analyzed on an ABI 3130xL genetic analyzer (Applied Biosystems) with peak positions identified by using a set of X-rhodamine (ROX)-labeled MapMarker1000 molecular weight standards (BioVentures). The raw capillary electrophoresis data was processed using Attagraph software (Attagene).
Structure (SMILES),outcome,AC50
OC1OC[C@@H](O)[C@H](O)[C@H]1O (stereo not given in full),inactive,–
CCCCCC(CO)CCC (stereo not given),inactive,–
O=c1[nH]nnc2ccccc12,inactive,–
C=C[Si](OCC)(OCC)OCC,inactive,–
CC(=O)/C=C/C1=C(C)CCCC1(C)C,inactive,–
CC1CCC(C(C)(C)O)CC1 (stereo not given),inactive,–
O=[N+]([O-])c1cc(C(F)(F)F)ccc1Cl,inactive,–
O=S(=O)(O)c1cccc2c(S(=O)(=O)O)cccc12,inactive,–
COc1ccnc(CS(=O)c2nc3cc(OC(F)F)ccc3[nH]2)c1OC (stereo not given),inactive,–
CCCCCCCCCCCCSC,inactive,–
CC(=O)OCC=Cc1ccccc1,inactive,–
CC(C)(C)c1n[nH]c(=S)n(N)c1=O,inactive,–
COc1cccc(OC)c1,inactive,–
CCN(CC)c1ccc2c(-c3ccccc3C(=O)O)c3ccc(=[N+](CC)CC)cc-3oc2c1,–,26.9 µM (active)
[Ca+2],inactive,–
CCCCCCCCCCCCCC(=O)O,–,54.9 µM (active)
CCCCCCCCC=O,inactive,–
O=C(O)c1ccc(C(=O)O)cc1,inactive,–
O=P(c1ccccc1)(c1ccccc1)c1ccccc1,inactive,–
CC(=O)Nc1ccc(C)cc1C,inactive,–

Structure (SMILES),outcome,AC50
CC(CC(C)(C)C)CC(C)(C)CC(C)(C)C (stereo not given),inactive,–
CCCCCCOC(=O)CC,inactive,–
CC1CCC2CC1C2(C)C (stereo not given),inactive,–
OCCOc1cccc(OCCO)c1,inactive,–
O=CCCc1ccccc1,inactive,–
C=CC(C)(CCC=C(C)C)OC=O (stereo not given),inactive,–
CC(=O)OCc1ccc2c(c1)OCO2,inactive,–
NCCCCCCN,inactive,–
Cc1ncc([N+](=O)[O-])n1C,inactive,–
CCCCCCCCCCCCN(CCCCCCCCCCCC)CCCCCCCCCCCC,inactive,–
S=C(S)NCCNC(=S)S,inactive,–
O=C(Nc1ccccc1)c1cc([N+](=O)[O-])ccc1Cl,inactive,–
CCCCCOC(=O)CCC,inactive,–
C=CC(=O)OCC(O)COc1ccccc1 (stereo not given),inactive,–
Clc1nc(C(Cl)(Cl)Cl)c(Cl)c(Cl)c1Cl,–,52.5 µM (active)
O=C(OCc1ccccc1)C(=O)OCc1ccccc1,inactive,–
c1ccc2sc(SN(C3CCCCC3)C3CCCCC3)nc2c1,inactive,–
CCCCC/C=C/C=C/C=O,inactive,–
CCCc1ccccc1O,inactive,–
C=CCOC(=O)CCC1CCCCC1,inactive,–
